Hits are enriched below; roughly 2.6% of the tested compounds scored in any of these assays.
PABP polyA inh: PABP poly(A) RNA binding inhibitors, primary screen, biochemical, fluorescence polarization, uHTS; AID 2014, 2009; Polyadenylate-binding protein 1 (Homo sapiens), P11940; actives 1% (n = 290,000); calls only at 35 µM;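 also: calls also rest on retests at 20 µM and on dose response follow-up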
A3G deaminase: APOBEC3G DNA deaminase inhibitors, primary screen, biochemical, fluorescence, single-stranded DNA substrate, uHTS. DNA dC->dU-editing enzyme APOBEC-3G (Homo sapiens), Q9HC16. recombinant A3G, ssDNA deamination FAM/TAMRA fluorescence. inhibition, % at 20 µM. actives 0.28% (n = 330,000);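 active = inhibition of at least 40% at 20 µM, with no more than 30% in the related APOBEC3A deaminase screen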;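 also: plate controls were DMSO wells with A3G for no effect and wells lacking A3G enzyme for full effect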
Target sequence (Q9HC16 whole entry, looked up): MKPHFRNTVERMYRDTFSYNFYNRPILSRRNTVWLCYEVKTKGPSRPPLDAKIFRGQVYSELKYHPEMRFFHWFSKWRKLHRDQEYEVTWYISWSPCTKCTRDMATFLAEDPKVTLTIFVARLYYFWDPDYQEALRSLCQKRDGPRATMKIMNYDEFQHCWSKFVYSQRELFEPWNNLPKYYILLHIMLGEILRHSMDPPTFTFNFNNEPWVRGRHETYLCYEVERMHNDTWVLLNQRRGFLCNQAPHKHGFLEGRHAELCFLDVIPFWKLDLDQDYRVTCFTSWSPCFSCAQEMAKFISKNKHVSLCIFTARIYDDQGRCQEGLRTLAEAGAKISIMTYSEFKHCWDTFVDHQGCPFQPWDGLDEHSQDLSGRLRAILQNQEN
A3A deaminase: APOBEC3A ssDNA deaminase inhibitors, primary screen, selectivity assay for APOBEC3G inhibitor project, biochemical, FAM/TAMRA oligo cleavage fluorescence | recombinant A3A, FAM/TAMRA ssDNA deamination fluorescence | inhibition, % at 20 µM | actives 0.41% (n = 330,000) | DNA dC->dU-editing enzyme APOBEC-3A (Homo sapiens), P31941;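 active = at least 40% inhibition at 20 µM here, with at most 30% in a related deaminase screen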;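 also: plate controls were A3A with DMSO for no effect and wells lacking A3A enzyme for full effect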
PHOSPHO1 inh: PubChem AID 1565; Phosphoethanolamine/phosphocholine phosphatase (Homo sapiens), Q8TCT1; recombinant PHOSPHO1, absorbance phosphatase assay; inhibition, % at 13.3 µM; actives 1.1% (n = 290,000); in the data active = inhibition above about 60%
MLLE-PAM2 inh: inhibitors of PABP1 MLLE–PAM2 peptide binding, primary screen, biochemical, fluorescence polarization, FITC-PAM2, GST-MLLE; actives 0.36% (n = 360,000); inhibition, % at 20 µM; in the data active = inhibition above about 35%, passing the limit was not always enough;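 also: plate controls were DMSO wells with GST-MLLE for no effect and wells lacking GST-MLLE protein for full effect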
eIF4H inh: human eIF4H binding inhibitors, primary screen, translation initiation inhibitor project, biochemical, uHTS, fluorescence polarization | AID 2012, 2009 | actives 0.94% (n = 290,000) | inhibition, % at 35 µM | Eukaryotic translation initiation factor 4H (Homo sapiens), Q15056 | eIF4H fluorescence polarization binding assay;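 also: calls also rest on retests at 20 µM and on dose response follow-up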
APOBEC3A confirm: APOBEC3A deaminase inhibitors, retest, confirmation, selectivity assay for APOBEC3G inhibitor project, biochemical, single concentration, fluorescence readout. inhibition, % at 20 µM. shares compounds with A3A deaminase. actives 63% (n = 1,400). recombinant A3A, ssDNA deaminase UDG fluorescence assay. AID 493151, 2011;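 active = inhibition reaching a set limit, 80% of the first screen's cutoff, at 20 µM in any replicate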;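 also: plate controls were DMSO wells with A3A for no effect and wells lacking A3A enzyme for full effect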
UDG A3A counter: E. coli UDG inhibitors, confirmation, counter-screen for APOBEC3A inhibitor project, biochemical, single concentration, fluorescence, FAM/TAMRA oligo | UDG counterscreen, FAM/TAMRA uracil oligo fluorescence | inhibition, % at 20 µM | 1,000 tested, under 10 active | shares compounds with A3A deaminase
Active calls of the source: *; i = inactive; x = not tested or not shown; + = active, no number; ! = a repeat was not active. Unless noted, no rule for the calls is given here.

SMILES	PABP polyA inh	A3G deaminase	A3A deaminase	PHOSPHO1 inh	MLLE-PAM2 inh	eIF4H inh	APOBEC3A confirm	others
OCC[C@H]1C[C@@H](O)[C@H](O)[C@]2(CCCO2)O1	x	-4	1	x	2	x	x
CCN(Cc1ccc(OC)c(F)c1)C(=O)C1CCCO1 (centres undefined)	i	5	56*	23	-75	-2	32*	UDG A3A counter=-3
CCOc1ccccc1NC(=S)NCc1ccccc1	i	-4	-5	30	-15	-4	x
CC1(c2ccc(Cl)cc2)NC(=O)N(CC(=O)Nc2ccc(N3CCCCC3)cc2)C1=O (centres undefined)	x	-6	45*	x	-6	x	-6	UDG A3A counter=-3
C=CCC1(CC=C)CCCN1C(=O)c1cc(COc2cncc(Cl)c2)on1	i	-2	53*	66*	1	-2	-10	UDG A3A counter=4
Cc1cccc(N=Cc2c(O)cc(C)oc2=O)c1	i	-3	-1	-12	-16	14	x
CN1CCC(NC(=O)c2ccncc2)CC1	i	-2	-1	11	-2	65	x
O=C1N=C(N2CCOCC2)S/C1=C/c1cccs1	i	-1	71*	23	6	-3	-2	UDG A3A counter=-3
CN1CCN(S(=O)(=O)c2cccc(C(=O)N(C)CC(=O)Nc3ccc(F)c(F)c3F)c2)CC1	x	22	57*	x	-108	x	66*	UDG A3A counter=-2
Cc1nn(C(C)C(=O)Nc2ccc(Cl)cn2)c(C)c1[N+](=O)[O-] (centres undefined)	i	-1	52*	46	-5	-2	9	UDG A3A counter=0
COCCN1C(=O)C(C(=O)OC)CC2=C1CC(C)(C)CC2=O (centres undefined)	x	x	x	x	8	x	x
O=C1/C(=C\c2ccco2)SC(=S)N1c1ccccc1	i	-4	15	0	2	86	x
Cc1ccccc1C(=O)c1cccn1CC(=O)NCc1cccc(Cl)c1	i	2	1	9	-10	4	x
COc1ccc(N2C(=O)C(CN3CCN(C)CC3)C2c2ccccc2)cc1 (centres undefined)	i	-10	2	45	4	-3	x
COc1ccccc1NC(=O)CS(=O)(=O)c1cn(CC(=O)N2CCOCC2)c2ccccc12	i	-7	-4	6	-2	-4	x
CCOC(=O)c1nc(Nc2ccccc2)c2ccccc2n1	i	-6	2	-1	0	-6	x
C[n+]1ccccc1/C=N/O	i	3	65*!	6	2	0	80*	UDG A3A counter=-1
CCC(Sc1nnnn1C)C(=O)Nc1ccc(C(C)=O)cc1 (centres undefined)	i	18	40*	-13	-129	10	29
Cc1c(NC(=O)c2ncn[nH]2)cccc1-c1nc2ccccc2s1	i	25	75*	6	-122	3	72*	UDG A3A counter=3
COc1ccccc1NC(=O)COC(=O)c1cc2c(s1)CCC2	x	6	56*	x	7	x	46*	UDG A3A counter=-1
COc1ccc(C(NC(=O)C2CCN(Cc3ccc(Oc4ccccc4)cc3)CC2)c2ccccn2)cc1 (centres undefined)	x	x	x	x	6	x	x
COc1ccccc1NS(=O)(=O)c1cc(NC(=O)c2ccc(NC(C)=O)cc2)ccc1N1CCOCC1	x	x	x	x	39	x	x
